# Experimental data from PMC5540273 (PLoS ONE, 2017).
# Where two headings read alike, the source gives them in different places.
# Legend:
# [1] = system: T1, GRK2; details: concentration: 1 μM, replicates: in singlicate; n = 1
# T1 construct: gene ADRBK1
# [2] = system: T2, GRK3; details: concentration: 1 μM, replicates: in singlicate; n = 1
# T2 construct: gene ADRBK2
# [3] = system: GRK4; details: concentration: 1 μM, replicates: in singlicate; n = 1
# [4] = system: GRK7; details: concentration: 1 μM, replicates: in singlicate; n = 1
# [5] = system: GSK3A; details: concentration: 1 μM, replicates: in singlicate; n = 1
# [6] = system: GSK3B; details: n = 1
# [7] = system: T3, HASPIN; details: concentration: 1 μM, replicates: in singlicate; n = 1
# T3 construct: gene GSG2
# [8] = system: HCK; details: concentration: 1 μM, replicates: in singlicate; n = 1
# [9] = system: HIPK1; details: concentration: 1 μM, replicates: in singlicate; n = 1
# [10] = system: HIPK2; details: concentration: 1 μM, replicates: in singlicate; n = 1
# [11] = system: HIPK3; details: concentration: 1 μM, replicates: in singlicate; n = 1
# [12] = system: HIPK4; details: concentration: 1 μM, replicates: in singlicate; n = 1
# [13] = system: HPK1; details: concentration: 1 μM, replicates: in singlicate; n = 1
# [14] = system: HUNK; details: concentration: 1 μM, replicates: in singlicate; n = 1
# [15] = system: ICK; details: concentration: 1 μM, replicates: in singlicate; n = 1
# [16] = system: IGF1R; details: concentration: 1 μM, replicates: in singlicate; n = 1
# [17] = system: T4, IKK-alpha; details: concentration: 1 μM, replicates: in singlicate; n = 1
# T4 construct: gene CHUK
# [18] = system: T5, IKK-beta; details: concentration: 1 μM, replicates: in singlicate; n = 1
# T5 construct: gene IKBKB
# [19] = system: T6, IKK-epsilon; details: concentration: 1 μM, replicates: in singlicate; n = 1
# T6 construct: gene IKBKE
# [20] = system: INSRR; details: concentration: 1 μM, replicates: in singlicate; n = 1
# [21] = concentration: 1 μM, replicates: in singlicate
# 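Further: KINOMEscan kinase panel screen.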
structure (smiles),measurement,setting,value
COc1cc2nccc(Nc3cccc(Oc4ccccc4)c3)c2cc1OC.Cl [GW284543],%Inh,[1],28%
same,%Inh,[2],16%
same,%Inh,[3],7%
same,%Inh,[4],0%
same,%Inh,[5],5%
same,%Inh,[6]; [21],0%
same,%Inh,[7],11%
same,%Inh,[8],44%
same,%Inh,[9],0%
same,%Inh,[10],25%
same,%Inh,[11],0%
same,%Inh,[12],21%
same,%Inh,[13],2%
same,%Inh,[14],15%
same,%Inh,[15],0%
same,%Inh,[16],14%
same,%Inh,[17],0%
same,%Inh,[18],0%
same,%Inh,[19],0%
same,%Inh,[20],0%
COc1cc(Nc2ccnc3ccc(C(F)(F)F)cc23)cc(OC)c1OC [GW577382],%Inh,[1],0%
same,%Inh,[2],25%
same,%Inh,[3],0%
same,%Inh,[4],0%
same,%Inh,[5],0%
same,%Inh,[6]; [21],3%
same,%Inh,[7],29%
same,%Inh,[8],38%
same,%Inh,[9],5%
same,%Inh,[10],0%
same,%Inh,[11],18%
same,%Inh,[12],0%
same,%Inh,[13],31%
same,%Inh,[14],30%
same,%Inh,[15],0%
same,%Inh,[16],0%
same,%Inh,[17],21%
same,%Inh,[18],3%
same,%Inh,[19],0%
same,%Inh,[20],4%
COc1cc2ncn(-c3cc(OCc4ccc(S(C)(=O)=O)cc4)c(C(N)=O)s3)c2cc1OC [GW869979],%Inh,[1],45%
same,%Inh,[2],0%
same,%Inh,[3],1%
same,%Inh,[4],0%
same,%Inh,[5],3%
same,%Inh,[6]; [21],0%
same,%Inh,[7],40%
same,%Inh,[8],0%
same,%Inh,[9],0%
same,%Inh,[10],9%
same,%Inh,[11],2%
same,%Inh,[12],26%
same,%Inh,[13],10%
same,%Inh,[14],2%
same,%Inh,[15],19%
same,%Inh,[16],6%
same,%Inh,[17],0%
same,%Inh,[18],7%
same,%Inh,[19],25%
same,%Inh,[20],0%
COc1cc2ncn(-c3cc(OCc4ccncc4Br)c(C(N)=O)s3)c2cc1OC [GW854278],%Inh,[1],5%
same,%Inh,[2],0%
same,%Inh,[3],35%
same,%Inh,[4],4%
same,%Inh,[5],7%
same,%Inh,[6]; [21],0%
same,%Inh,[7],5%
same,%Inh,[8],3%
same,%Inh,[9],0%
same,%Inh,[10],4%
same,%Inh,[11],15%
same,%Inh,[12],32%
same,%Inh,[13],0%
same,%Inh,[14],0%
same,%Inh,[15],5%
same,%Inh,[16],0%
same,%Inh,[17],6%
same,%Inh,[18],3%
same,%Inh,[19],0%
same,%Inh,[20],7%
COC(=O)c1c(-c2ccccc2)c2cc(C)ccc2c(=O)n1Cc1ccccc1,%Inh,[1],0%
same,%Inh,[2],0%
same,%Inh,[3],28%
same,%Inh,[4],0%
same,%Inh,[5],0%
same,%Inh,[6]; [21],0%
same,%Inh,[7],0%
same,%Inh,[8],0%
same,%Inh,[9],0%
same,%Inh,[10],0%
same,%Inh,[11],0%
same,%Inh,[12],0%
same,%Inh,[13],0%
same,%Inh,[14],0%
same,%Inh,[15],0%
same,%Inh,[16],5%
same,%Inh,[17],0%
same,%Inh,[18],0%
same,%Inh,[19],0%
same,%Inh,[20],1%
Nc1n[nH]c2ncc(-c3ccccc3)cc12 [SB-517081],%Inh,[1],0%
same,%Inh,[2],22%
same,%Inh,[3],21%
same,%Inh,[4],0%
same,%Inh,[5],34%
same,%Inh,[6]; 1 µM,20%
same,%Inh,[7],0%
same,%Inh,[8],0%
same,%Inh,[9],0%
same,%Inh,[10],0%
same,%Inh,[11],12%
same,%Inh,[12],0%
same,%Inh,[13],44%
same,%Inh,[14],13%
same,%Inh,[15],0%
same,%Inh,[16],18%
same,%Inh,[17],27%
same,%Inh,[18],65%
same,%Inh,[19],13%
same,%Inh,[20],0%
COc1cc(OC)cc(-c2cc3cnc(N)nc3nc2NC(=O)NC(C)(C)C)c1,%Inh,[1],0%
same,%Inh,[2],0%
same,%Inh,[3],13%
same,%Inh,[4],9%
same,%Inh,[5],0%
same,%Inh,[6]; [21],0%
same,%Inh,[7],0%
same,%Inh,[8],0%
same,%Inh,[9],15%
same,%Inh,[10],0%
same,%Inh,[11],0%
same,%Inh,[12],0%
same,%Inh,[13],0%
same,%Inh,[14],0%
same,%Inh,[15],0%
same,%Inh,[16],0%
same,%Inh,[17],7%
same,%Inh,[18],9%
same,%Inh,[19],7%
same,%Inh,[20],0%
Cc1cccc(-c2nc(Nc3ccc4c(cnn4C)c3)c3ccccc3n2)n1 [GW876731],%Inh,[1],16%
same,%Inh,[2],5%
same,%Inh,[3],0%
same,%Inh,[4],15%
same,%Inh,[5],18%
same,%Inh,[6]; [21],0%
same,%Inh,[7],11%
same,%Inh,[8],0%
same,%Inh,[9],0%
same,%Inh,[10],14%
same,%Inh,[11],0%
same,%Inh,[12],14%
same,%Inh,[13],0%
same,%Inh,[14],35%
same,%Inh,[15],10%
same,%Inh,[16],0%
same,%Inh,[17],1%
same,%Inh,[18],13%
same,%Inh,[19],21%
same,%Inh,[20],15%
COc1cc2ncn(-c3cc(OCc4ccncc4)c(C(N)=O)s3)c2cc1OC [GSK336313],%Inh,[1],0%
same,%Inh,[2],0%
same,%Inh,[3],0%
same,%Inh,[4],0%
same,%Inh,[5],15%
same,%Inh,[6]; [21],7%
same,%Inh,[7],0%
same,%Inh,[8],0%
same,%Inh,[9],15%
same,%Inh,[10],0%
same,%Inh,[11],21%
same,%Inh,[12],0%
same,%Inh,[13],21%
same,%Inh,[14],0%
same,%Inh,[15],4%
same,%Inh,[16],0%
same,%Inh,[17],0%
same,%Inh,[18],0%
same,%Inh,[19],26%
same,%Inh,[20],99.3%
O=C(Nc1n[nH]c2nc(-c3ccccc3)c(Br)cc12)C1CC1 [SB-708998],%Inh,[1],12%
same,%Inh,[2],0%
same,%Inh,[3],14%
same,%Inh,[4],0%
same,%Inh,[5],90.3%
same,%Inh,[6]; 1 µM,15%
same,%Inh,[7],0%
same,%Inh,[8],0%
same,%Inh,[9],0%
same,%Inh,[10],0%
same,%Inh,[11],0%
same,%Inh,[12],6%
same,%Inh,[13],20%
same,%Inh,[14],0%
same,%Inh,[15],0%
same,%Inh,[16],1%
same,%Inh,[17],0%
same,%Inh,[18],5%
same,%Inh,[19],2%
same,%Inh,[20],9%
